From PubChem BioAssay (NCI)
This is part of a sample that, as a whole, favours compounds with a hit. Of some 83,000 tested, about 20% had one in any assay.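 Testing used 96-well plates and a 48-hour single-concentration exposure. Example: -40 means 40% of the starting cells died.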 Active and inactive are the calls of the source. The calls were made as follows: active = growth percent below 10; inactive = the rest.

These compounds were tested on SF-539 CNS (assay: NCI-60 one-dose screen, 48 h (100 = growth as untreated, 0 = no growth, -100 = all killed)). Conditions: 10 µM unless noted.

SMILES	growth
O=C(/C=C/c1ccc(Cl)cc1)c1ccc(NC(=O)N2CCN(c3cc4c(cc3F)c(=O)c(C(=O)O)cn4C3CC3)CC2)cc1	81.7% (inactive)
O=C(c1nc2ccccc2[nH]1)C1C(c2ccc(Cl)cc2)C2CC3CCCC[C@H]3N2[C@@]12C(=O)Nc1cc(Cl)ccc12 (stereo partly specified)	60.6% (inactive)
O=C(NCCNc1nccc(-c2c(-c3cccc(F)c3)nc3sccn23)n1)c1ccc(Cl)cc1	90% (inactive)
O=C(CCN1CCCC1)Nc1ccc2c(NCCCc3ccccc3)c3ccccc3nc2c1	13.7% (inactive)
N#CC1=C(/N=C/c2ccccc2)Oc2c(ccc3ccccc23)C1c1ccc([N+](=O)[O-])cc1 (stereo unspecified)	95.1% (inactive)
Brc1ccc(Nc2csc(-c3ccccn3)n2)cc1	95% (inactive)
COc1cc(/C(C)=C(\c2ccc(Cl)cc2)c2ccc(OCCN3CCCC3)cc2)ccc1F	73.3% (inactive)
CC(=O)N1c2ccccc2NC2=C(C(=O)NC2(C)C)C1c1ccco1 (stereo unspecified)	94.6% (inactive)
CCOC(=O)CSc1nc2ccccc2c(=O)n1Cc1ccc(S(N)(=O)=O)cc1	97.7% (inactive)
CCCCOc1ccc(/C(C)=N/Nc2cc(C)nc3ccc(Br)cc23)cc1	98.7% (inactive)
COc1cc2c(c(O)c1Cl)C(=O)c1c(O)cc(C[C@H](C)O)cc1[C@H]2[C@H]1c2cc(C[C@H](C)O)cc(O)c2C(=O)c2c1cc(OC)c(Cl)c2O	-8.14% (active)
O=C(c1ccccc1)N1N=C(c2ccc(-n3ccc(C(F)(F)F)n3)c(F)c2)CC1c1ccc[nH]1 (stereo unspecified)	109% (inactive)
O=C(Nc1ccc(-c2ccc3c(c2)NC(=O)/C3=C\c2ccc[nH]2)cc1)NC1CC1	71.5% (inactive)
O=c1ccc(-c2nc(N3CCOCC3)c3ccccc3n2)c[nH]1	93.5% (inactive)
COc1cc(/C=C\C(=O)O)ccc1OCc1ccccc1	99.5% (inactive)
COc1ccc(C(C)=O)c(OC)c1	103% (inactive)
NC1=NN=C(N)C1=Cc1cc2ccccc2n2nnnc12	102% (inactive)
C=C1C(=O)O[C@H]2[C@H]1CC/C(CNC(=O)/C=C/c1cccc(OC)c1)=C\CC[C@@]1(C)O[C@@H]21	-70.5% (active)
CNC(=O)c1cc(Cn2nc(C)c(NC(=O)Nc3ccc(Cl)c(C(F)(F)F)c3)c2C)ccn1	94% (inactive)
Cc1ccc(/C=N/NC(=O)CSc2nc3ccccc3c(=O)n2Cc2ccc(S(N)(=O)=O)cc2)cc1	102% (inactive)
O=C(Cc1ccc(/C=C/C(=O)c2ncc[nH]2)cc1)Nc1ccc(Cl)cc1	-23.1% (active)
CCCOC(=O)N[C@H]1CCc2c(Cl)c(OC)c(OC)c(OC)c2-c2ccc(SC)c(=O)cc21	3.18% (active)
O=S(=O)(NCCCNc1nccc(-c2c(-c3cccc(O)c3)nc3occn23)n1)c1ccc(Cl)cc1	108% (inactive)
COc1cc2c(=O)n(CCN(C)C)c3c4cc5c(cc4ccc3c2cc1OC)OCO5	-39.9% (active)
C=CC(=O)N[C@@H](/C=C/C(=O)OCC)Cc1ccc(-c2cc(Cl)cc(Cl)c2)cc1	56.8% (inactive)
NC(=NCCCOc1ccc(F)cc1)Nc1ccc(I)cc1	78.8% (inactive)
Cc1cc2nc3c4cccc(O)c4n(CCN(C)C)c3nc2cc1C	25.7% (inactive)
Oc1ccc(C(c2ccc(O)cc2)c2ccc(Br)cn2)cc1	84.9% (inactive)

These compounds were tested on UACC-257 melanoma in the same assay as above. Conditions: 10 µM unless noted.

SMILES	growth
COc1cc(C=O)ccc1OC1OC(COC(C)=O)C(OC(C)=O)C(OC(C)=O)C1OC(C)=O (stereo unspecified)	101% (inactive)
CC1=CCC(OC(=O)C(C)(O)CCC(O)(C(=O)OC2(C)C=CC(O)(C(C)C)CC2)C(C)C)(C(C)C)CC1 (stereo unspecified)	106% (inactive)
CC(=O)Nc1cccc(-c2ccc3c(c2)NC(=O)/C3=C\c2ccc[nH]2)c1	73.2% (inactive)
CC(C)(C)c1ccc(NS(=O)(=O)c2ccc3nc(NC(=O)c4cnccn4)[nH]c3c2)cc1	46.7% (inactive)
CC(C)(C)c1cc(/C=N/NC(=O)c2ccccc2NC(=O)c2cccs2)c(O)c(C(C)(C)C)c1	38.6% (inactive)
C#CCNC(=O)[C@H](Cc1ccccc1)NC(=O)[C@]12CC[C@@H](C(=C)C)[C@@H]1[C@H]1CC[C@@H]3[C@@]4(C)CCC(=O)C(C)(C)[C@@H]4CC[C@@]3(C)[C@]1(C)CC2	59.4% (inactive)
CCCCCCNC(=O)Oc1ccc(/C(=C(\C)c2ccccc2)c2ccc(OCCCN(C)C)cc2)cc1	86.2% (inactive)
CC(=O)Nc1ccc(-c2ccc3c(c2)NC(=O)/C3=C\c2ccc[nH]2)cc1	119% (inactive)
CCCCOc1ccc(/C=N/Nc2cc(C)nc3ccc(Br)cc23)cc1	96.3% (inactive)
COc1cc(/C(C)=C(\c2ccc(Cl)cc2)c2ccc(OCCN(C)C)cc2)ccc1F	-4.66% (active)
O=C(/C=C/c1ccc(Cl)cc1)c1ccc(NC(=O)N2CCN(c3cc4c(cc3F)c(=O)c(C(=O)O)cn4C3CC3)CC2)cc1	105% (inactive)
O=C(c1nc2ccccc2[nH]1)C1C(c2ccc(Cl)cc2)C2CC3CCCC[C@H]3N2[C@@]12C(=O)Nc1cc(Cl)ccc12 (stereo partly specified)	45.7% (inactive)
O=C(NCCNc1nccc(-c2c(-c3cccc(F)c3)nc3sccn23)n1)c1ccc(Cl)cc1	76% (inactive)
O=C(CCN1CCCC1)Nc1ccc2c(NCCCc3ccccc3)c3ccccc3nc2c1	14.7% (inactive)
N#CC1=C(/N=C/c2ccccc2)Oc2c(ccc3ccccc23)C1c1ccc([N+](=O)[O-])cc1 (stereo unspecified)	97.1% (inactive)
Brc1ccc(Nc2csc(-c3ccccn3)n2)cc1	111% (inactive)
COc1cc(/C(C)=C(\c2ccc(Cl)cc2)c2ccc(OCCN3CCCC3)cc2)ccc1F	3.02% (active)
CC(=O)N1c2ccccc2NC2=C(C(=O)NC2(C)C)C1c1ccco1 (stereo unspecified)	75.1% (inactive)
CCOC(=O)CSc1nc2ccccc2c(=O)n1Cc1ccc(S(N)(=O)=O)cc1	101% (inactive)

SMILES	growth
CCCCOc1ccc(/C(C)=N/Nc2cc(C)nc3ccc(Br)cc23)cc1	114% (inactive)
COc1cc2c(c(O)c1Cl)C(=O)c1c(O)cc(C[C@H](C)O)cc1[C@H]2[C@H]1c2cc(C[C@H](C)O)cc(O)c2C(=O)c2c1cc(OC)c(Cl)c2O	-4.04% (active)
O=C(c1ccccc1)N1N=C(c2ccc(-n3ccc(C(F)(F)F)n3)c(F)c2)CC1c1ccc[nH]1 (stereo unspecified)	95.6% (inactive)
O=C(Nc1ccc(-c2ccc3c(c2)NC(=O)/C3=C\c2ccc[nH]2)cc1)NC1CC1	117% (inactive)
O=c1ccc(-c2nc(N3CCOCC3)c3ccccc3n2)c[nH]1	124% (inactive)
COc1cc(/C=C\C(=O)O)ccc1OCc1ccccc1	91% (inactive)
COc1ccc(C(C)=O)c(OC)c1	97.8% (inactive)
NC1=NN=C(N)C1=Cc1cc2ccccc2n2nnnc12	98.3% (inactive)
C=C1C(=O)O[C@H]2[C@H]1CC/C(CNC(=O)/C=C/c1cccc(OC)c1)=C\CC[C@@]1(C)O[C@@H]21	-6.14% (active)
CNC(=O)c1cc(Cn2nc(C)c(NC(=O)Nc3ccc(Cl)c(C(F)(F)F)c3)c2C)ccn1	79% (inactive)
Cc1ccc(/C=N/NC(=O)CSc2nc3ccccc3c(=O)n2Cc2ccc(S(N)(=O)=O)cc2)cc1	96.4% (inactive)
O=C(Cc1ccc(/C=C/C(=O)c2ncc[nH]2)cc1)Nc1ccc(Cl)cc1	78.7% (inactive)
CCCOC(=O)N[C@H]1CCc2c(Cl)c(OC)c(OC)c(OC)c2-c2ccc(SC)c(=O)cc21	72.4% (inactive)
O=S(=O)(NCCCNc1nccc(-c2c(-c3cccc(O)c3)nc3occn23)n1)c1ccc(Cl)cc1	12.7% (inactive)
COc1cc2c(=O)n(CCN(C)C)c3c4cc5c(cc4ccc3c2cc1OC)OCO5	-33.4% (active)
C=CC(=O)N[C@@H](/C=C/C(=O)OCC)Cc1ccc(-c2cc(Cl)cc(Cl)c2)cc1	-2.68% (active)
NC(=NCCCOc1ccc(F)cc1)Nc1ccc(I)cc1	55.8% (inactive)
Cc1cc2nc3c4cccc(O)c4n(CCN(C)C)c3nc2cc1C	63.5% (inactive)
Oc1ccc(C(c2ccc(O)cc2)c2ccc(Br)cn2)cc1	91.3% (inactive)
